Consider six molecules from ChEMBL document CHEMBL1961873, “Compounds: GSK PKIS; Assays: Nanosyn kinase panel” (2012).

The target of assay [1] is T1, Muscle, skeletal receptor tyrosine-protein kinase (Homo sapiens) (UniProt O15146).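 Further: reported value is the mean percent inhibition of MuSK kinase.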
T1 sequence (whole entry): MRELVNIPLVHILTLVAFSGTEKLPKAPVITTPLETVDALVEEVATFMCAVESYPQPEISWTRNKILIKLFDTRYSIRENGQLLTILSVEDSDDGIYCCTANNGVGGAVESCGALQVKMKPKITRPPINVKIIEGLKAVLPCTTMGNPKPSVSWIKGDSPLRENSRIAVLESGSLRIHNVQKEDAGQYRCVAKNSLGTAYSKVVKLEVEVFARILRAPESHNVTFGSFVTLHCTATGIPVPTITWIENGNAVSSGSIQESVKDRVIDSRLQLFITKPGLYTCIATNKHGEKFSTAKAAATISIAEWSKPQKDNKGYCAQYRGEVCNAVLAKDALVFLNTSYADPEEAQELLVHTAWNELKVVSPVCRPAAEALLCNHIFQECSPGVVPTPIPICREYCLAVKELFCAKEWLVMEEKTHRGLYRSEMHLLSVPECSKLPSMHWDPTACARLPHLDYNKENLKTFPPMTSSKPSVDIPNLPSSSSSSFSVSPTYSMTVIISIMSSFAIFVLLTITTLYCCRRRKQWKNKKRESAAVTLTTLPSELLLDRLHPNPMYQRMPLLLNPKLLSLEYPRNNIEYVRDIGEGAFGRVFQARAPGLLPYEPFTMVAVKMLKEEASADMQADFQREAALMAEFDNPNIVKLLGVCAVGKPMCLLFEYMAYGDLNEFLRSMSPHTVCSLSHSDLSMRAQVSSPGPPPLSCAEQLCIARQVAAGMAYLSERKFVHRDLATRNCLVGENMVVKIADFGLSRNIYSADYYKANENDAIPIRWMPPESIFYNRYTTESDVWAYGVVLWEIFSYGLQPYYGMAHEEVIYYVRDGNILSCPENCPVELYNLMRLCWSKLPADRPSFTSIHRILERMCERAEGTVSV
Particulars: at 1 µM.

Assay [2] deals with Platelet-derived growth factor receptor alpha (Homo sapiens) (UniProt P16234). Particulars: at 0.1 µM.
Assay [3] has the same target. The note with it: at 1 µM.
Assay [4] deals with Platelet-derived growth factor receptor alpha (Homo sapiens), P16234 [D842V]. The note with it: at 0.1 µM.
Assay [5] has the same test system. Particulars: at 1 µM.
The test system of assay [6] is Platelet-derived growth factor receptor alpha (Homo sapiens), P16234 [T674I]. The note with it: at 0.1 µM.
For assay [7] the test system is unchanged. Particulars: at 1 µM.
Assay [8] deals with Platelet-derived growth factor receptor alpha (Homo sapiens), P16234 [V561D]. The note with it: at 0.1 µM.
The test system is the same in assay [9]. The note with it: at 1 µM.
The target in assay [10] is Platelet-derived growth factor receptor beta (Homo sapiens) (UniProt P09619). Particulars: at 0.1 µM.
Assay [11] has the same target. Particulars: at 1 µM.
The target in assay [12] is Tyrosine-protein kinase FRK (Homo sapiens) (UniProt P42685). Particulars: at 0.1 µM.
The target is the same in assay [13]. Particulars: at 1 µM.
Assay [14] deals with Protein-tyrosine kinase 2-beta (Homo sapiens) (UniProt Q14289). Particulars: at 0.1 µM.
For assay [15] the target is unchanged. The note with it: at 1 µM.
Assay [16] addresses Proto-oncogene tyrosine-protein kinase receptor Ret (Homo sapiens) (UniProt P07949). Particulars: at 0.1 µM.
Assay [17] shares this target. Particulars: at 1 µM.
For assay [18], the system named is Proto-oncogene tyrosine-protein kinase receptor Ret (Homo sapiens), P07949 [V804L]. The note with it: at 0.1 µM.
Assay [19] has the same test system. Particulars: at 1 µM.
Assay [20] concerns Proto-oncogene tyrosine-protein kinase receptor Ret (Homo sapiens), P07949 [Y791F]. The note with it: at 0.1 µM.

Sequence of Tyrosine-protein kinase FRK (Homo sapiens) (P42685 whole entry): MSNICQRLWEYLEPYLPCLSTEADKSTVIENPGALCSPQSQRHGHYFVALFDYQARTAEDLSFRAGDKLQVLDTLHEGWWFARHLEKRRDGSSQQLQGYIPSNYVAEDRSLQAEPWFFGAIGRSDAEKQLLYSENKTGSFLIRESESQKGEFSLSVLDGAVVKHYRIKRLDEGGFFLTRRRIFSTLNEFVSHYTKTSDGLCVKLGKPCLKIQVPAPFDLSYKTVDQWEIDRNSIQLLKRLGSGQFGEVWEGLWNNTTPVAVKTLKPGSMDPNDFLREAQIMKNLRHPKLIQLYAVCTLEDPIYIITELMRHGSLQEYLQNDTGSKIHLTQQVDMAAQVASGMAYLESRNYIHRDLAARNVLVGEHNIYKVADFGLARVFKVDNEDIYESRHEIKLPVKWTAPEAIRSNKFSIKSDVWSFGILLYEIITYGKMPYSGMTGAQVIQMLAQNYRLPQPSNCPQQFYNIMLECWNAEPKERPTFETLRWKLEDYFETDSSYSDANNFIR
Sequence of Proto-oncogene tyrosine-protein kinase receptor Ret (Homo sapiens), P07949 [V804L] (P07949 whole entry V804L): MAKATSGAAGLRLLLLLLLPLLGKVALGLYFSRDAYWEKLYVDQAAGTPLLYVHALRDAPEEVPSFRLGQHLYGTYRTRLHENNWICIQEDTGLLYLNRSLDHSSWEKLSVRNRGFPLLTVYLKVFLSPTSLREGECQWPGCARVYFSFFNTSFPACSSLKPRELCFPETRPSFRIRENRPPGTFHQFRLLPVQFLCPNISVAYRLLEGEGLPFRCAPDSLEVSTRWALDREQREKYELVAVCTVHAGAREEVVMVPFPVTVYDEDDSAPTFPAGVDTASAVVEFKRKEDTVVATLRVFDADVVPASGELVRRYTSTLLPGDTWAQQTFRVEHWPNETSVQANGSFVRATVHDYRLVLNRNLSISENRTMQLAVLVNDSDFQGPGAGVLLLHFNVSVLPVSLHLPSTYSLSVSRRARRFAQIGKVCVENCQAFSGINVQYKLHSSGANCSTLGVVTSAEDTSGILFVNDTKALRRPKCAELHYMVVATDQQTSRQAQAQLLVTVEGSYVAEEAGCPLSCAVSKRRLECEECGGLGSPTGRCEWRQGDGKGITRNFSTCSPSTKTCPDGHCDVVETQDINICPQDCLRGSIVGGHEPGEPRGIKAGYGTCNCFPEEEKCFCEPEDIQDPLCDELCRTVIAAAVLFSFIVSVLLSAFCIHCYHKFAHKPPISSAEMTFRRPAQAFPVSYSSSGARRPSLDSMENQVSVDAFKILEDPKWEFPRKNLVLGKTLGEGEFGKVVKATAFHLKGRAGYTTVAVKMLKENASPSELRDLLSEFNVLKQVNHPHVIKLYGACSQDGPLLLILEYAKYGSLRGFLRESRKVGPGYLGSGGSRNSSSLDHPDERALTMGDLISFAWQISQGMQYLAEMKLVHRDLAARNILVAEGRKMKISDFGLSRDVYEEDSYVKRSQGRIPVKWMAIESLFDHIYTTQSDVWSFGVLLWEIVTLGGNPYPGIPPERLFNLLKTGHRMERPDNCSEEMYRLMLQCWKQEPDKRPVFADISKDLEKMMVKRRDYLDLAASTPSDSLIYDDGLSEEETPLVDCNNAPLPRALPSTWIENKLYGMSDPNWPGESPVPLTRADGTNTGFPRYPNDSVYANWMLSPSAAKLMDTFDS
Sequence of Protein-tyrosine kinase 2-beta (Homo sapiens) (Q14289 whole entry, looked up): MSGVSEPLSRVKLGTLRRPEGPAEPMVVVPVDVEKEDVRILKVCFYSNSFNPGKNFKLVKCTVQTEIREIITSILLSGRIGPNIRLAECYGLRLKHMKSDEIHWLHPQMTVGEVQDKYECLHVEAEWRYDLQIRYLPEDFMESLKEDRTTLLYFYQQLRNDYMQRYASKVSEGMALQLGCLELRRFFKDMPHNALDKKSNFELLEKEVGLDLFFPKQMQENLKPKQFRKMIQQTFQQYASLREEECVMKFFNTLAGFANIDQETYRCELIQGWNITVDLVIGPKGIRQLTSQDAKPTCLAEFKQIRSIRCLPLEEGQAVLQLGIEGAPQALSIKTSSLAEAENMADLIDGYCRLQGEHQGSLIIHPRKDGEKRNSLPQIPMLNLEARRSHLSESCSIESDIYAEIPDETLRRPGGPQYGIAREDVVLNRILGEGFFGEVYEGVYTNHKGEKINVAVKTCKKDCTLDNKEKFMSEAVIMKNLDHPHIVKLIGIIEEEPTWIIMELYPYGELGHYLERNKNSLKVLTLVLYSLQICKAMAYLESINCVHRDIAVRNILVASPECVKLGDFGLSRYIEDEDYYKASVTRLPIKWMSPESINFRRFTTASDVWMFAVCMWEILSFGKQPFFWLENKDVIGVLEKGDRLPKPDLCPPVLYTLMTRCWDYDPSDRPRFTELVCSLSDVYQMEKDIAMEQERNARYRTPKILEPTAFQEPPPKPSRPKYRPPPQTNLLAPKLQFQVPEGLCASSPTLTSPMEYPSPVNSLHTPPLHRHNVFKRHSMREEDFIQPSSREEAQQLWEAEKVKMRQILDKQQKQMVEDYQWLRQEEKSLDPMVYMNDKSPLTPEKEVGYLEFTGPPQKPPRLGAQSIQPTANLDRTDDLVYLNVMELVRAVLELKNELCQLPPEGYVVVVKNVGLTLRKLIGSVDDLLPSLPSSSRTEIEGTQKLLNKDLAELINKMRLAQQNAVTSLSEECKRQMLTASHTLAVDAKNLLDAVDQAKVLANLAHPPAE
Sequence of Platelet-derived growth factor receptor alpha (Homo sapiens) (P16234 whole entry): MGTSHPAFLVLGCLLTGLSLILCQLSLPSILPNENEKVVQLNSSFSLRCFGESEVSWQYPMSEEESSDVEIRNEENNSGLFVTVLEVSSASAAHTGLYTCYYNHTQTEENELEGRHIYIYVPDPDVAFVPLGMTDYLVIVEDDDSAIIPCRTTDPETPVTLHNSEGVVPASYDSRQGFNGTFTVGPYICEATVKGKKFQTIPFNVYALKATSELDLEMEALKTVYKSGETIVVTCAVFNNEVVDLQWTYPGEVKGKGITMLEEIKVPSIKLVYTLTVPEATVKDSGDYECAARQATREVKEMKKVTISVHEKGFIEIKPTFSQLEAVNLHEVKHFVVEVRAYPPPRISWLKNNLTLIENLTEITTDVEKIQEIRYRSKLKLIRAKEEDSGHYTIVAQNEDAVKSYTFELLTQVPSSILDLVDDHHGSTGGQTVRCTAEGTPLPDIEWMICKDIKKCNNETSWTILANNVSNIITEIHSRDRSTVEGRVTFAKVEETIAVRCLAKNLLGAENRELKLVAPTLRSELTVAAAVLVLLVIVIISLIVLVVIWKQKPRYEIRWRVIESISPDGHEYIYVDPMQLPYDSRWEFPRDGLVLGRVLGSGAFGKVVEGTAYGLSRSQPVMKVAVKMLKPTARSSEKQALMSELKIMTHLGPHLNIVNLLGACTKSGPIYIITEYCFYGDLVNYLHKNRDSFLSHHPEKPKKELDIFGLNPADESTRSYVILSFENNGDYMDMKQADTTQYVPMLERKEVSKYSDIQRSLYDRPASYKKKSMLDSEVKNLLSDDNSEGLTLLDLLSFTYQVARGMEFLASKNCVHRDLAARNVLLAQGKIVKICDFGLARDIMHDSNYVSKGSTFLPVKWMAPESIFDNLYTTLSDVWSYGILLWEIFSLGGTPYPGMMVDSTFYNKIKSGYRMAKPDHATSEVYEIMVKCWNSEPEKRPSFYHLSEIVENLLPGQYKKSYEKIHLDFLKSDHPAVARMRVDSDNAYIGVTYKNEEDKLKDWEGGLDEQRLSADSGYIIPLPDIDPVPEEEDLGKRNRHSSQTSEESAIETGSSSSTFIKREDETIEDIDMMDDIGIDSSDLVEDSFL
Sequence of Proto-oncogene tyrosine-protein kinase receptor Ret (Homo sapiens) (P07949 whole entry): as the sequence (P07949 whole entry V804L) above, with L804V counted along it

As usually defined, the inhibition is the change of the read-out against control, counted positive when it falls. Consider `COc1cc(N2CCN(C(C)C)CC2)ccc1Nc1nc(Nc2cccc3ncccc23)c2cc[nH]c2n1`, for which the inhibition stood at 9.48% in assay [1]; 2.96% in assay [2]; 15.3% in assay [3]; 0.2% in assay [4]; 5.09% in assay [5]; 2.09% in assay [6]. The inhibition turned out to be 2.26% in assay [7]; 3.08% in assay [8]; 14.8% in [9]; 1.3% in assay [10]; 8.9% in [11]; 0.82% in assay [12]. Further, the inhibition in assay [13] amounted to 1.26%; in [14], 15.2%; in assay [15], 93.1%; in assay [16] it was 4.55%; in [17] it was 3.04%; in [18] it was 7.14%. Also, the inhibition was 14% in [19] and 8.29% in assay [20].

In the case of `NS(=O)(=O)c1cccc(N/C=C2\C(=O)Nc3ccccc32)c1`, the inhibition in [1] was 12.1%; in assay [2] it was 7.39%; in assay [3] it was 26.2%; in [4], 4.57%; in assay [5], 15.1%; in assay [6] it was 9.22%. The inhibition worked out at 46.1% in assay [7]; 5.48% in [8]; 31.2% in assay [9]; 4.88% in assay [10]; 22.3% in [11]; 3.47% in [12]. For the same molecule, the inhibition in [13] was found to be 5.58%; in [14] it was 14.1%; in assay [15], 27.4%; in assay [16] it was 7.9%; in assay [17] it was 30.6%; in assay [18], 11%. For the same molecule, the results for the inhibition in assay [19] and in assay [20] were 48.6% and 10.1%, respectively.

Consider `CS(=O)(=O)Nc1ccc(-c2cc(-c3ccccc3)cc(C(N)=O)c2N)cc1`, for which the inhibition is 5.45% in assay [1]; 5.04% in assay [2]; 12.1% in [3]; -0.88% in assay [4]; 1.32% in assay [5]; 3.63% in assay [6]. The inhibition is 9.21% in assay [7]; 3.05% in assay [8]; 5.7% in assay [9]; 4% in [10]; 9.4% in [11]; -0.3% in [12]. Also, the inhibition in assay [13] was 1.63%; in assay [14], 3.11%; in assay [15], 8.02%; in assay [16] it was -0.09%; in assay [17], 2.84%; in assay [18], 2.01%. For the same molecule, the inhibition was 2.99% in [19] and 4% in [20].

With `CN(C)CCNC(=O)Nc1ccc(N(C)c2ccnc(Nc3ccc(CS(C)(=O)=O)cc3)n2)cc1`, the inhibition in assay [1] came to 10.1%; in assay [2], 19.4%; in [3] it was 54%; in assay [4] it was 9.49%; in [5] it was 36.1%; in assay [6] it was 9.77%. Further, the inhibition was determined as 42.5% in [7]; 39.2% in assay [8]; 67.4% in assay [9]; 28.4% in assay [10]; 66.8% in assay [11]; 0.22% in [12]. The inhibition was determined as 0.97% in assay [13]; 18.4% in [14]; 58.6% in [15]; 7.81% in [16]; 14.9% in assay [17]; 4.98% in [18]. The inhibition amounted to 13.9% in [19] and 9.9% in assay [20].

In the case of `COc1cccc(-n2ncc3c(N/N=C/c4ccc(C(=O)NCCN(C)C)cc4)ncnc32)c1`, the inhibition in assay [1] was found to be 80.3%; in [2] it was 42.3%; in assay [3] it was 74.1%; in assay [4] it was 55.7%; in [5], 88.8%; in assay [6], 20.5%. For the same molecule, the inhibition came to 78.5% in [7]; 44% in assay [8]; 85.5% in assay [9]; 62.4% in assay [10]; 77.6% in assay [11]; 3.91% in assay [12]. The inhibition worked out at 12.2% in assay [13]; 5.72% in [14]; 12.1% in [15]; 22.4% in [16]; 66.9% in [17]; 12.7% in assay [18]. The inhibition was found to be 50.4% in assay [19] and 37.3% in assay [20].

For the molecule `CS(=O)(=O)CCNCc1ccoc1-c1ccc2ncnc(Nc3ccc(OCc4ccccc4)cc3)c2c1`, the inhibition is 3.07% in [1]; 7.98% in assay [2]; 15.1% in assay [3]; -0.69% in assay [4]; 2.14% in [5]; 4.43% in [6]. Further, the inhibition in assay [7] is 8.96%; in assay [8] it was 1.67%; in [9], 7.53%; in assay [10] it was 0.39%; in assay [11], 5.15%; in [12], -0.85%. The inhibition was determined as 0.98% in [13]; 0.12% in assay [14]; 1.57% in assay [15]; 3.73% in assay [16]; 0.18% in assay [17]; 8.41% in assay [18]. Moreover, the inhibition in assay [19] is 9.53%; in assay [20], 4.19%.
